# From PubChem BioAssay (NCI)
# “And” between values parts separate entries of the source, which are not always exact repeats. Identical values can stand only once. The panel holds about 83,000 compounds, 20% with a hit somewhere; the sample as a whole holds those more often.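 Results are percent growth after 48 hours of single-concentration exposure. 100 means growth as in untreated cells, lower positive values show inhibition; negative values down to -100 show cell death.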 Values without a mark were called inactive. The source made the active and inactive calls. The calls were made as follows: active = growth percent below 10; inactive = the rest.
# System: MCF7 breast
# Assay: NCI-60 one-dose screen, 48 h (100 = growth as untreated, 0 = no growth, -100 = all killed)
# Conditions: 10 µM unless noted
row,Compound,growth
1,Cc1nc(Nc2ccccn2)sc1C1=NNC(c2ccccc2F)C1 (stereo not drawn),20.1%
2,CC(C)(C)c1ccc(OCc2nc3ccccc3n2-c2cccc(N)c2)cc1,32% and 92.1%
3,CC1=C(C(=O)OCc2ccccc2)C(c2cccc3ccccc23)n2c(nc3ccccc32)N1 (stereo not drawn),12.7%
4,Cc1cc(=O)oc2cc(OCC(O)CNN3C(=O)c4cccc5c(N6CCN(C)CC6)ccc(c45)C3=O)ccc12 (stereo not drawn),88.6%
5,CN(C)CCOc1ccc(C(=O)C2[C@H](c3ccc(Cl)cc3)[C@@H](c3ccccc3)NC23C(=O)Nc2ccc(Cl)cc23)cc1 (stereo partly drawn),-81.5% (active)
6,O=C1Nc2cc(-c3ccc(NS(=O)(=O)c4ccc(-c5ccccc5)cc4)cc3)ccc2/C1=C/c1ccc[nH]1,-25.2% (active)
7,CCCSc1nnc(-c2sc3nc4ccccc4n3c2C)o1,90.3%
8,COc1ccc2[nH]c(O)c(N=Nc3nc(-c4ccc(C#N)cc4)cs3)c2c1,69.8%
9,CCOc1ccc2[nH]c(=O)c(C(c3nnnn3CC3CCCO3)N3CCN(Cc4ccccc4)CC3)cc2c1 (stereo not drawn),92.4%
10,Cc1cccc(NCC(=O)N2CCN(c3ncnc4c3cnn4-c3ccccc3)CC2)c1,45.6%
11,COc1ccc(NC(=O)CSc2nnc(-c3ccc(-c4nc5ccc(Cl)cc5[nH]4)cc3)o2)cc1,42.2%
12,N/C(=N\c1nc2ccccc2s1)NC(=O)Nc1ccccc1[N+](=O)[O-],12.8%
13,N#CC1=C(c2cccs2)Nc2c(c(-c3ccccc3)nn2-c2ccccc2)C12C(=O)Nc1ccc(Cl)cc12 (stereo not drawn),15.1%
